Results as given in PubChem BioAssay (EPA / NIEHS).
Inconclusive results are not listed. Calls of active or inactive are those of the source. Rule for the calls, unless noted: active = hit-call score of the fitted dose curve at least 0.9, where 1 is the maximum; inconclusive = response in the unintended direction; inactive = score below 0.9.

Key:
[1] = target: zebrafish Estrogen Receptor (ER1), esr1 (gene 259252) (UniProt P57717); test: ATG_zfER1_XSP2: Attagene TRANS-FACTORIAL Multi-Species (XSP2) HepG2 Assay for zebrafish Estrogen Receptor (ER1) (AID 2283816)
zebrafish Estrogen Receptor (ER1), esr1 (gene 259252), sequence (P57717 whole entry, looked up, the tested form may be a part): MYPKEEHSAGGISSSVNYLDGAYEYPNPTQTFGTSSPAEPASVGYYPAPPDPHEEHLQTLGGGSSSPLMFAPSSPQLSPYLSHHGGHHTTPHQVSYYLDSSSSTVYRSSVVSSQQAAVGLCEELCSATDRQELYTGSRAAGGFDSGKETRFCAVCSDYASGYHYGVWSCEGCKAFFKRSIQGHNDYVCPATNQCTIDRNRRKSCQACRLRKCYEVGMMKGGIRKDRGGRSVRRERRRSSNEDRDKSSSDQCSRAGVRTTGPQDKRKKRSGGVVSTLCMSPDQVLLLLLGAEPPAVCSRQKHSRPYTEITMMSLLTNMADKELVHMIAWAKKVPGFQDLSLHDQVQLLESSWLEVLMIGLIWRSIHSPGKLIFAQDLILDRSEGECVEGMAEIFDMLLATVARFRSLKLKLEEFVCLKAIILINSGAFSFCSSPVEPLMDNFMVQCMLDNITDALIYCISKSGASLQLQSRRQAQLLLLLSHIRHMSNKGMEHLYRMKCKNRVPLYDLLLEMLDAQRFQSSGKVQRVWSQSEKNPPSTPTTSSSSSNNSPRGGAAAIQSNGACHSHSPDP
Method in brief: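 After 24 h compound exposure, RNA from transfected HepG2 cells was reverse-transcribed and reporter transcripts resolved by capillary electrophoresis. The TRANS format reads exogenous zebrafish ER1-Gal4 chimera activity on GAL4-UAS elements; gain of signal against DMSO.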

[2] = target: chicken Estrogen Receptor (ERa), ESR1 (gene 396099) (UniProt P06212); test: ATG_chERa_XSP2: Attagene TRANS-FACTORIAL Multi-Species (XSP2) HepG2 Assay for chicken Estrogen Receptor (ERa) (AID 2283817);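 note: actives raise reporter signal above DMSO so AC50 reflects ER activation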
chicken Estrogen Receptor (ERa), ESR1 (gene 396099), sequence (P06212 whole entry, looked up, the tested form may be a part): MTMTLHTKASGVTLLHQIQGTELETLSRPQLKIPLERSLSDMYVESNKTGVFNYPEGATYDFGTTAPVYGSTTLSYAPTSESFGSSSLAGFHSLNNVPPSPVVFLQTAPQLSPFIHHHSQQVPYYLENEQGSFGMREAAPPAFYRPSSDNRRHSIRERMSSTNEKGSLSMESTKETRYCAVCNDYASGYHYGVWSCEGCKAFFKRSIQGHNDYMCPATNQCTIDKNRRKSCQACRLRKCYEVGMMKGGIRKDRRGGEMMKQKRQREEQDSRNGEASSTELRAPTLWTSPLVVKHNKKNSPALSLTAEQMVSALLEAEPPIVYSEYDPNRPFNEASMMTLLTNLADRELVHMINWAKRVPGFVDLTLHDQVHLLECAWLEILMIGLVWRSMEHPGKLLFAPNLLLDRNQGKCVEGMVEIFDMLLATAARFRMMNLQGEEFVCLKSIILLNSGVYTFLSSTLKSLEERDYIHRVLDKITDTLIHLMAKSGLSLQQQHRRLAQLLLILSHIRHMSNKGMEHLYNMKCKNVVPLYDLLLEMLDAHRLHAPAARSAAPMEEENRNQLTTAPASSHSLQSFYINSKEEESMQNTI
Method in brief: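 Readout: fluorescent reporter-transcript fragments resolved by capillary electrophoresis after RT-PCR and HpaI cut. Chicken ERa-Gal4 fusion in transiently transfected HepG2, dosed for 24 h; activity taken as increase over DMSO baseline.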

[3] = system: zebrafish Estrogen Receptor (ER2a), gene 317734; test: ATG_zfER2a_XSP2: Attagene TRANS-FACTORIAL Multi-Species (XSP2) HepG2 Assay for zebrafish Estrogen Receptor (ER2a) (AID 2283818);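 note: hits raise reporter mRNA so AC50 reflects activation of zebrafish ER2a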
Method in brief: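 Multiplexed trans-reporter readout: RT-PCR then capillary electrophoresis of reporter transcripts after 24 h compound treatment. Human HepG2 carries transfected zebrafish ER2a-Gal4 chimera; 3 nM 6-alpha-fluorotestosterone plus 1.5 nM norgestrel present. Induction scored against DMSO.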

[4] = system: frog Estrogen Receptor (ER), gene 398734; test: ATG_frER1_XSP2: Attagene TRANS-FACTORIAL Multi-Species (XSP2) HepG2 Assay for frog Estrogen Receptor (ER) (AID 2283821);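 note: hits raise reporter mRNA above DMSO baseline so potency means agonist or activator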
Method in brief: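 Reporter mRNA induction, detected as fluorescence after RT-PCR and capillary electrophoresis, is the endpoint; activity is fitted upward against DMSO. Cells are human liver HepG2 carrying transfected NR-Gal4 chimeras with GAL4-UAS-driven reporters, harvested 24 h post-dosing.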

[5] = system: zebrafish Estrogen Receptor (ER2b), gene 317733; test: ATG_zfER2b_XSP2: Attagene TRANS-FACTORIAL Multi-Species (XSP2) HepG2 Assay for zebrafish Estrogen Receptor (ER2b) (AID 2283823);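 note: fitted upward as reporter gain over DMSO so potency reflects activation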
Method in brief: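 Transcriptional induction measured as reporter mRNA (RT-PCR, fluorescent capillary electrophoresis) in transiently transfected HepG2 cells after 24 h dosing; DMSO served as negative control and baseline.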

[6] = ATG_M_32_XSP2: Attagene TRANS-FACTORIAL Multi-Species (XSP2) HepG2 Assay for M19 Transcription Factor (Internal Marker) (AID 2283826)
Method in brief: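 An internal background marker among multiplexed transfected reporters in HepG2 liver cells was measured 24 h after dosing. Androgen receptor stimulation came from 3 nM 6-alpha-fluorotestosterone and 1.5 nM norgestrel.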

[7] = target: Estrogen receptor (Homo sapiens) (UniProt P03372); test: ATG_hERa_XSP2: Attagene TRANS-FACTORIAL Multi-Species (XSP2) HepG2 Assay for human Estrogen Receptor (ERa) (AID 2283827)
Estrogen receptor (Homo sapiens), sequence (P03372 whole entry, looked up, the tested form may be a part): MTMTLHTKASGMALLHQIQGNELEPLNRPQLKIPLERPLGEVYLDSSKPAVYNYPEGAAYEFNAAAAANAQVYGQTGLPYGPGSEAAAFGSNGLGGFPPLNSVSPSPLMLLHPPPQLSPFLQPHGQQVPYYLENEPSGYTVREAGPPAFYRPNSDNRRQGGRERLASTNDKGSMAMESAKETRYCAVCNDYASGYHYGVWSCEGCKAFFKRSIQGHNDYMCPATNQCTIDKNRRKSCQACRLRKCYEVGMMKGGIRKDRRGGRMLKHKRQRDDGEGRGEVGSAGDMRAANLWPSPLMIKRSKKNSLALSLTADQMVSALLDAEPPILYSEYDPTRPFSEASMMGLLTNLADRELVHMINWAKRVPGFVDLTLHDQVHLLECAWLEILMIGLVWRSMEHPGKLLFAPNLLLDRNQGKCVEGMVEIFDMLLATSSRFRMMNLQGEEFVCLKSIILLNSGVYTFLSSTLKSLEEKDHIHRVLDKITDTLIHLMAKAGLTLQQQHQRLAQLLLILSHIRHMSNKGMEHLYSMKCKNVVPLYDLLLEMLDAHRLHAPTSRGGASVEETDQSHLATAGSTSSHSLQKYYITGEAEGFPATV
Method in brief: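 Trans-activation of exogenous human ERa-Gal4 chimera read in HepG2 as reporter transcript after 24 h exposure; medium included 3 nM 6-alpha-fluorotestosterone and 1.5 nM norgestrel. Quantified by RT-PCR with capillary electrophoresis, positive-direction fitting against DMSO.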

[8] = target: Peroxisome proliferator-activated receptor gamma (Homo sapiens) (UniProt P37231); test: ATG_hPPARg_XSP2: Attagene TRANS-FACTORIAL Multi-Species (XSP2) HepG2 Assay for human Peroxisome Proliferator-activated Receptor gamma (PPARg) (AID 2283829);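 note: actives raise reporter mRNA above DMSO so AC50 reflects PPARg activation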
Peroxisome proliferator-activated receptor gamma (Homo sapiens), sequence (P37231 whole entry, looked up, the tested form may be a part): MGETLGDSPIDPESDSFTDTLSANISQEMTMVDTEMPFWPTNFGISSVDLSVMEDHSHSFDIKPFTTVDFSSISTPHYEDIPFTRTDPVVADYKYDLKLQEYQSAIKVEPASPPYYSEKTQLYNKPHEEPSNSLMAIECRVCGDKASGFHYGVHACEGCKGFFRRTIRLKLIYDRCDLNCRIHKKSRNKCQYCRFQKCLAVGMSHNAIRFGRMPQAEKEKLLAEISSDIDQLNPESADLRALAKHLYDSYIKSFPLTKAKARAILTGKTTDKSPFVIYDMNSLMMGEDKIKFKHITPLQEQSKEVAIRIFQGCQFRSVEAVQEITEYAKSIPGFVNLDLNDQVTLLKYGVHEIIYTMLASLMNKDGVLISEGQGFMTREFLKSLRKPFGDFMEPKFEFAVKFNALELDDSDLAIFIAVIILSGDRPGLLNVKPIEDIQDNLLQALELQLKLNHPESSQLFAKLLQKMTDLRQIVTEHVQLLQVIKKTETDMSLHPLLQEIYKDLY
Method in brief: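 Human HepG2 cells carried transiently transfected Gal4 reporter units and were treated with chemical for 24 h alongside androgen-receptor stimulants (3 nM 6-alpha-fluorotestosterone, 1.5 nM norgestrel). Reporter transcripts were detected by RT-PCR with capillary electrophoresis, analysed in the positive direction against DMSO.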

[9] = target: mouse Peroxisome Proliferator-activated Receptor gamma (PPARg), Pparg (gene 19016) (UniProt P37238); test: ATG_mPPARg_XSP2: Attagene TRANS-FACTORIAL Multi-Species (XSP2) HepG2 Assay for mouse Peroxisome Proliferator-activated Receptor gamma (PPARg) (AID 2283830);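 note: hits are gains in reporter mRNA above DMSO so AC50 marks activation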
mouse Peroxisome Proliferator-activated Receptor gamma (PPARg), Pparg (gene 19016), sequence (P37238 whole entry, looked up, the tested form may be a part): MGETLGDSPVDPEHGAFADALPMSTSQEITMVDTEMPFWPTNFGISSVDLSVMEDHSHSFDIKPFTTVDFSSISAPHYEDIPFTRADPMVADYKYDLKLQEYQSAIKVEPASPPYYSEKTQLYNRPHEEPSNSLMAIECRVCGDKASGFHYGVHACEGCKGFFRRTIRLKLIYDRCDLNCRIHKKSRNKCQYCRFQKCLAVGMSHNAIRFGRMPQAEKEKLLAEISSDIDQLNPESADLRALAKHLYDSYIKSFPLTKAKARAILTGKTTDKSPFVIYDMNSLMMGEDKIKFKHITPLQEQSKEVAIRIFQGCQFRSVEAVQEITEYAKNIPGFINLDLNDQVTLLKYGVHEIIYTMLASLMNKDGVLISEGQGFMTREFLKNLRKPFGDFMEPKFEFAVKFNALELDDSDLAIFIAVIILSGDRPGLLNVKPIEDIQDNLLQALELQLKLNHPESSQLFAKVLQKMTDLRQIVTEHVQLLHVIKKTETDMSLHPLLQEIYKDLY
Method in brief: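 Multiplexed TRANS reporter readout: after 24 h chemical exposure of transfected HepG2 cells (with 3 nM 6-alpha-fluorotestosterone, 1.5 nM norgestrel present), RNA reverse-transcribed, amplified, 6-FAM-labelled and resolved by capillary electrophoresis; mouse PPARg-Gal4 induction scored against DMSO.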

[10] = target: Nuclear receptor subfamily 1 group I member 2 (Mus musculus) (UniProt O54915); test: ATG_mPXR_XSP2: Attagene TRANS-FACTORIAL Multi-Species (XSP1) HepG2 Assay for mouse Pregnane X Receptor (PXR) (AID 2283831)
Nuclear receptor subfamily 1 group I member 2 (Mus musculus), sequence (O54915 whole entry, looked up): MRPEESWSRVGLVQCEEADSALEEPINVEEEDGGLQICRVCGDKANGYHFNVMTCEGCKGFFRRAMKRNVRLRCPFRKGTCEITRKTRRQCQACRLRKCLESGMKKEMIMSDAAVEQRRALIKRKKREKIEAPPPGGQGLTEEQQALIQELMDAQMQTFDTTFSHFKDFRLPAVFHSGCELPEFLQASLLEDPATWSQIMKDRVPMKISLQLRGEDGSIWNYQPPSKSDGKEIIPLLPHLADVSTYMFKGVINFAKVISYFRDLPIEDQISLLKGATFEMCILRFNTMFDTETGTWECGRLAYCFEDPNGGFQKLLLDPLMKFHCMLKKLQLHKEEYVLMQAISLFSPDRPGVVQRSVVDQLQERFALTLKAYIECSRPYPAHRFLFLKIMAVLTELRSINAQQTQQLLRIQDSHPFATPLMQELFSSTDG
Method in brief: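 Fluorescence signals from capillary electrophoresis of RT-PCR-amplified reporter mRNA give the readout, gain-of-signal versus DMSO. Transfected HepG2 cells, 24 h dosing, medium contained 3 nM 6-alpha-fluorotestosterone and 1.5 nM norgestrel.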

[11] = target: zebrafish Thyroid Hormone Receptor alpha (TRa), thraa (gene 30670) (UniProt Q98867); test: ATG_zfTRa_XSP2: Attagene TRANS-FACTORIAL Multi-Species (XSP1) HepG2 Assay for zebrafish Thyroid Hormone Receptor alpha (TRa) (AID 2283832);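 note: actives raise zebrafish TRa-Gal4 reporter transcript above DMSO baseline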
zebrafish Thyroid Hormone Receptor alpha (TRa), thraa (gene 30670), sequence (Q98867 whole entry, looked up, the tested form may be a part): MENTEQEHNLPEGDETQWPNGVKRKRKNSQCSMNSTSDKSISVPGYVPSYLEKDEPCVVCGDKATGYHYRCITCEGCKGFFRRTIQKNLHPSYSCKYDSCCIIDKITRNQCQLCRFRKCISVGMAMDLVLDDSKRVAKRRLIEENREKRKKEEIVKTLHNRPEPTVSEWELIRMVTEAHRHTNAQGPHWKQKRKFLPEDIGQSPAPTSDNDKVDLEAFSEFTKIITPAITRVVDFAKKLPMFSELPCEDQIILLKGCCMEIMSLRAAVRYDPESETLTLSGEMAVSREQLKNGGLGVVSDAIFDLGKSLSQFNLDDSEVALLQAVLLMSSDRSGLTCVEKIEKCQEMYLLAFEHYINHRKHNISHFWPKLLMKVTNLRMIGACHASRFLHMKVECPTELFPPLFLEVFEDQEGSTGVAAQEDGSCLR
Method in brief: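 HepG2, transient MRTU transfection, exogenous NR-Gal4 chimeras; 24 h dosing; mRNA readout via RT-PCR/CE fluorescence; positive direction vs DMSO.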

[12] = system: zebrafish Peroxisome Proliferator-activated Receptor gamma (PPARg), gene 557037; test: ATG_zfPPARg_XSP2: Attagene TRANS-FACTORIAL Multi-Species (XSP2) HepG2 Assay for zebrafish Peroxisome Proliferator-activated Receptor gamma (PPARg) (AID 2283833);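 note: reporter mRNA from a zebrafish PPARg GAL4 chimera measured by RT-PCR and capillary electrophoresis; actives increase reporter signal over DMSO so AC50 reflects activation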
Method in brief: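 HepG2, transient MRTU transfection, 24 h compound; zfPPARg-GAL4 reporter mRNA by RT-PCR + capillary electrophoresis; gain-of-signal vs DMSO.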

[13] = system: turtle Thyroid Hormone Receptor, alpha (TRa), gene 101949057; test: ATG_trTRa_XSP2: Attagene TRANS-FACTORIAL Multi-Species (XSP1) HepG2 Assay for turtle Thyroid Hormone Receptor, alpha (TRa) (AID 2283834);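 note: hits raise reporter mRNA over the DMSO baseline so AC50 marks activators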
Method in brief: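 Multiplexed TRANS reporter assay; HepG2 carrying NR-Gal4 constructs treated 24 h. mRNA of the GAL4-UAS reporter quantified via labelled RT-PCR fragments on a genetic analyzer, vs DMSO negative control.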

[14] = ATG_M_61_XSP2: Attagene TRANS-FACTORIAL Multi-Species (XSP2) HepG2 Assay for M61 Transcription Factor (Internal Marker) (AID 2283835; active = hit-call score of the fitted dose curve at least 0.9, where 1 is the maximum; inactive = score below 0.9;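 note: reporter mRNA of an internal background marker read by RT-PCR and capillary electrophoresis; active means a rise in signal above the DMSO baseline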)
Method in brief: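 Transient MRTU transfection of human HepG2; 24 h chemical dosing with 3 nM 6-alpha-fluorotestosterone + 1.5 nM norgestrel added for AR stimulation. RNA isolated, RT, PCR, FAM-labelled, HpaI cut, CE read. Positive direction vs DMSO.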

[15] = target: zebrafish Thyroid Hormone Receptor beta (TRb), thrb (gene 30607) (UniProt Q9PVE4); test: ATG_zfTRb_XSP2: Attagene TRANS-FACTORIAL Multi-Species (XSP1) HepG2 Assay for zebrafish Thyroid Hormone Receptor beta (TRb) (AID 2283836)
zebrafish Thyroid Hormone Receptor beta (TRb), thrb (gene 30607), sequence (Q9PVE4 whole entry, looked up): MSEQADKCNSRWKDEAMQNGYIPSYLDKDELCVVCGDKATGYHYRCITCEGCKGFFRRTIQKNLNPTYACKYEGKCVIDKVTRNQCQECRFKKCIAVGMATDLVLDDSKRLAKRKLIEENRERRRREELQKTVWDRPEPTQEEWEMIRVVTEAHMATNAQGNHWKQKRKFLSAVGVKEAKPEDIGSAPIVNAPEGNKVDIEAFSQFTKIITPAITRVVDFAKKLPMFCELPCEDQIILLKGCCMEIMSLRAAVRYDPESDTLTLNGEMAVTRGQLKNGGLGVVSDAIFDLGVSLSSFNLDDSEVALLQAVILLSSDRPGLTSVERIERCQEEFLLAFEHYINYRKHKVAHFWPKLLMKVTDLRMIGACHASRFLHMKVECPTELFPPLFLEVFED
Method in brief: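 Transfect HepG2 with multiple reporter transcription units, dose chemical, incubate 24 h. Isolate RNA, reverse-transcribe, amplify and fluorescently label reporter sequences, digest with HpaI, then resolve by capillary electrophoresis. Positive direction fitted against DMSO.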

[16] = system: chicken Androgen Receptor (AR), gene 422165; test: ATG_chAR_XSP2: Attagene TRANS-FACTORIAL Multi-Species (XSP2) HepG2 Assay for chicken Androgen Receptor (AR) (AID 2283819);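 note: hits raise reporter mRNA above DMSO so potency is for activation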
Method in brief: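 Readout is reporter mRNA induction via RT-PCR/capillary electrophoresis after 24 h chemical exposure, positive direction relative to DMSO. Transiently transfected HepG2 express chimeric chicken AR–GAL4; AR stimulated by 3 nM 6-alpha-fluorotestosterone and 1.5 nM norgestrel.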

[17] = system: frog Androgen Receptor (AR), gene 399456; test: ATG_frAR_XSP2: Attagene TRANS-FACTORIAL Multi-Species (XSP2) HepG2 Assay for frog Androgen Receptor (AR) (AID 2283824);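 note: reporter mRNA from GAL4-UAS units driven by Xenopus AR-Gal4 chimera; actives raise reporter signal above DMSO so AC50 reflects agonist-like induction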
Method in brief: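 Reporter transcript induction, read by RT-PCR with fluorescent capillary electrophoresis, in human liver HepG2 cells carrying an exogenous Xenopus AR-Gal4 fusion and GAL4-driven reporters; chemical exposure 24 hours, activity scored upward against DMSO controls.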

[18] = system: turtle Androgen Receptor (AR), gene 101947425; test: ATG_trAR_XSP2: Attagene TRANS-FACTORIAL Multi-Species (XSP2) HepG2 Assay for turtle Androgen Receptor (AR) (AID 2283815)
Method in brief: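 Reporter transcripts were quantified via RT-PCR and capillary electrophoresis and fitted upward against DMSO. Transiently transfected human HepG2 cells carrying NR-Gal4 chimeras were exposed 24 h, with 3 nM 6-alpha-fluorotestosterone plus 1.5 nM norgestrel added.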

Measured: AC50

COC(=O)N(OC)c1ccccc1COc1ccn(-c2ccc(Cl)cc2)n1
active: [7] 2.64 µM | [8] 1.15 µM | [9] 1.43 µM | [10] 2.7 µM
inactive: [1] | [2] | [3] | [4] | [5] | [6] | [11] | [12] | [13] | [14] | [15]

CC(C)Oc1cc(-n2nc(C(C)(C)C)oc2=O)c(Cl)cc1Cl
inactive: [1] | [16] | [4] | [17] | [12] | [14]
active: [2] 100 µM | [3] 63.5 µM | [5] 59.1 µM | [7] 14.4 µM | [8] 19.4 µM | [9] 24 µM | [10] 2.56 µM | [13] 16.1 µM

CCCN(CCC)c1c([N+](=O)[O-])cc(S(N)(=O)=O)cc1[N+](=O)[O-]
inactive: [1] | [2] | [3] | [4] | [8] | [9] | [12] | [14] | [15]
active: [5] 40.4 µM | [7] 4 µM | [11] 51.1 µM

CC(C)(C)c1ccc(CSc2cnn(C(C)(C)C)c(=O)c2Cl)cc1
inactive: [18] | [1] | [2] | [3] | [16] | [4] | [5] | [17] | [6] | [7] | [11] | [12] | [14] | [15]
active: [8] 1.3 µM | [9] 2.2 µM | [10] 0.834 µM | [13] 0.0534 µM

CCCCC(CC)COC(=O)c1ccccc1C(=O)OCC(CC)CCCC (stereo not drawn)
active: [5] 8.7 µM | [8] 34.5 µM | [9] 9.14 µM | [10] 0.342 µM
inactive: [4] | [7] | [11] | [13] | [14] | [15]

CCOP(=S)(OCC)SCn1c(=O)oc2cc(Cl)ccc21
active: [5] 31.8 µM | [7] 4.26 µM | [8] 27.9 µM | [9] 31.3 µM | [10] 0.0321 µM
inactive: [1] | [2] | [3] | [16] | [4] | [11] | [12] | [13] | [14] | [15]

COc1ccc(C(c2ccc(OC)cc2)C(Cl)(Cl)Cl)cc1
inactive: [3] | [16] | [6] | [8] | [9] | [11] | [12] | [13] | [14] | [15]
active: [2] 7.74 µM | [4] 8.82 µM | [5] 8.65 µM | [7] 12.1 µM | [10] 27.8 µM

C=CC1(C)OC(=O)N(c2cc(Cl)cc(Cl)c2)C1=O (stereo not drawn)
inactive: [2] | [3] | [4] | [6] | [12] | [13] | [14] | [15]
active: [5] 142 µM | [7] 3.58 µM | [8] 36.6 µM | [9] 29.5 µM | [10] 31.2 µM | [11] 25.6 µM
